Holding throughout (assay): Cytotoxic Profiling of Annotated Libraries Using Quantitative High-Throughput Screening (AID 1296008); also: nearly all actives have a fitted effect of over 60% in size
Holding throughout (conditions): Five cell lines viability, CellTiter-Glo ATP luminescence, 48-72 h; max response: stronger effect = lower value
(ATP-based viability assays read luminescence as a measure of living cells.)

One experiment concerns CRL-7250. The gist of the method:
(§1)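 Cells exposed to compounds for 48 or 72 hr at 37 degrees Celsius. Viability read as ATP-coupled luminescence with CellTiter-Glo after 10 min at room temperature.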

The test system of the next experiment is HEK293. The gist of the method:
as §1

A further experiment relates to HaCat. The procedure, abridged:
as §1

The test system of another experiment is KB-3-1. The procedure, abridged: as §1
The subject of another experiment is NIH3T3. The procedure, abridged:
as §1

Inconclusive results are not listed. Values without a mark were called inactive. Activity calls are given as the source filed them. Calls follow the shape of the dose curve; as a rule, active = well fitted inhibition curve with a large enough effect; inconclusive = small, poorly fitted or top-dose-only effect; inactive = flat fitted curve, though single readings scatter. Where a SMILES comes first, the peptide text is derived from it. The star is where a group is joined. PhAc = O=C(Cc1ccccc1)*
% is scaled to controls: 0 for no effect and ±100 for the full control effect; potency is read from the fitted curve at half-maximal effect.

As to `Oc1ccc2c(-c3c(-c4ccccn4)nn4c3CCC4)ccnc2c1`, the max response was -1.66% with CRL-7250, -21.7% in the experiment with HEK293 and -4.91% in the experiment with KB-3-1. In addition, the molecule was called inactive in the experiment with HaCat. Moreover, the Potency in the experiment with NIH3T3 was 13 µM (active).
As to `CCOC(=O)CNC(=O)[C@@H]1CCCN1C(=O)Cc1ccccc1` (PhAc-Pro-Gly-OEt), the max response in the experiment with CRL-7250 was -0.853%; in the experiment with HEK293 it was 4.73%; with KB-3-1, 5.86%; in the experiment on NIH3T3, -14.5%. In the experiment on HaCat, the call was inactive.
Take `CC1(C)OC(=O)CC(O)C2(C)C1CC(=O)C1(C)C2C(O)CC2(C)C(c3ccoc3)OC(=O)C3OC321` (stereo not given): the figures for the max response with CRL-7250, with HaCat and in the experiment on NIH3T3 were -14.5%, -9.13% and -11.7%, respectively. Besides, the call with HEK293 and in the experiment on KB-3-1 was inactive.
As for `Cc1ccc(COC(=O)N2CC[C@@H](CNc3ncccn3)[C@@H](F)C2)cc1`, the max response in the experiment on CRL-7250 is -0.943%; in the experiment with HEK293 it was -31.7%; in the experiment with KB-3-1, -17.2%; in the experiment on NIH3T3 it was -18.5%. Moreover, the call in the experiment on HaCat was inactive.
`CC1(C)CC[C@]2(C(=O)O[C@@H]3O[C@H](CO)[C@@H](O)[C@H](O)[C@H]3O)CC[C@]3(C)C(=CCC4[C@@]5(C)CC[C@H](O[C@H]6O[C@H](CO)[C@@H](O)[C@H](O[C@@H]7O[C@H](CO)[C@@H](O)[C@H](O)[C@H]7O)[C@H]6O)C(C)(C)C5CC[C@]43C)[C@@H]2C1` (stereo not given in full): the max response in the experiment with CRL-7250 is -1.95%; in the experiment on HEK293, -4.45%; in the experiment with KB-3-1 it was 4.79%. Moreover, the call in the experiment on HaCat and in the experiment with NIH3T3 was inactive.
As to `C[C@H]1[C@H](C)CC[C@]2(C(=O)O)CC[C@]3(C(=O)O)C(=CCC4[C@@]5(C)CC[C@H](O[C@@H]6O[C@@H](C)[C@H](O)[C@@H](O)[C@H]6O)C(C)(C)C5CC[C@]43C)[C@H]12` (stereo not given in full), the outcome in the experiment on CRL-7250 and in the experiment on HaCat was inactive. For the same molecule, the max response is -0.583% in the experiment on HEK293, -0.753% in the experiment with KB-3-1 and 4.82% in the experiment on NIH3T3.
For the molecule `COc1ccnc(CCc2nc3ncccc3[nH]2)c1`, the max response was -4.02% in the experiment with CRL-7250, -80.6% with HEK293 and 3.19% in the experiment on NIH3T3. Further, the call in the experiment on HaCat and with KB-3-1 was inactive.
As to `CC1CC(=O)C2C(O)(C1)CC(O)C13OC1c1c(O)cccc1C(=O)C23O` (stereo not given), the call in the experiment on CRL-7250, with HaCat and in the experiment on NIH3T3 was inactive. Also, the max response is -12.4% in the experiment on HEK293 and 3.15% in the experiment on KB-3-1.
For the molecule `CC(=O)NC(Cc1c[nH]c2ccccc(=O)c12)C(=O)O` (stereo not given), the max response in the experiment with CRL-7250 was -6.01%; in the experiment with HEK293, 1.04%; in the experiment with NIH3T3, 1.4%. Besides, the outcome in the experiment with HaCat and in the experiment with KB-3-1 was inactive.
Consider `CC(C)(OC1OC(CO)C(O)C(O)C1O)C1CCC(O)(CO)C2CC(=O)C(C)(O)C2C1` (stereo not given), for which the molecule was classed as inactive with CRL-7250 and in the experiment with NIH3T3. The figures for the max response in the experiment with HEK293, in the experiment with HaCat and in the experiment with KB-3-1 were -8.37%, 0.066% and 2.59%, respectively.
With `COc1cc(Nc2nc3ccccc3nc2NS(=O)(=O)c2cccc(NC(=O)c3ccc(C)c(OC)c3)c2)cc(OC)c1`, the max response was -4.07% in the experiment on CRL-7250, -14.5% in the experiment with HEK293 and -12.1% with KB-3-1. Besides, the call in the experiment with HaCat and in the experiment with NIH3T3 was inactive.
With `CC1CC(=O)[C@]2(O)C(C(=O)OCCc3ccc(O)c(O)c3)=CO[C@@H](O[C@@H]3O[C@H](CO)[C@@H](O)[C@H](O)[C@H]3O)[C@H]12` (stereo not given in full), the max response in the experiment with CRL-7250 was 4.18%; in the experiment on HEK293, -8.88%; in the experiment on KB-3-1 it was 8.6%; in the experiment with NIH3T3, 0.72%. The outcome in the experiment with HaCat was inactive.
In the case of `C=C(C)C1CCC2(C(=O)OC3OC(COC4OC(CO)C(O)C(O)C4O)C(OC4OC(C)C(O)C(O)C4O)C(O)C3O)CCC3(C(=O)O)C(CCC4C5(C)CCC(=O)C(C)(C)C5CCC43C)C12` (stereo not given), the max response with CRL-7250 was -1.47%; in the experiment with HEK293, -21.3%; in the experiment with KB-3-1, 1.44%. The call with HaCat and in the experiment with NIH3T3 was inactive.
For the molecule `C=CCC1=C[C@]2(OC)[C@H](C)[C@@H](c3ccc(OC)c(OC)c3)O[C@]2(OC)CC1=O`, the max response is 4.13% in the experiment with CRL-7250, -10.4% with HEK293 and -0.368% in the experiment with HaCat. Also, the result in the experiment with KB-3-1 and in the experiment on NIH3T3 was inactive.
Regarding `CC(=O)O[C@@]1(C)[C@@H]2CC(=C(C)C)C(=O)C[C@@]2(C)CC[C@H]1OC(=O)C1(C)OC1C` (stereo not given in full), the max response in the experiment on CRL-7250 is 1.92%; in the experiment on HEK293, -20.6%; with HaCat it was 0.799%; in the experiment with KB-3-1, 0.573%. The outcome in the experiment with NIH3T3 was inactive.
The corresponding values for `C/C(=C\C(=O)C(C)C1CCC2C3=C(CCC21C)C1(C)CCC(=O)C(C)(C)C1(O)CC3)C(C)(C)O` (stereo not given) are 3.05%, -15.6%, 1.49%, -3.74% and “inactive”.
For the molecule `COc1cc(Nc2ccc([N+](=O)[O-])cc2C(=O)O)cc2ccccc12`, the max response is -0.179% with CRL-7250, 1.77% in the experiment with HEK293, -5.92% with KB-3-1 and -2.53% in the experiment on NIH3T3. Besides, the call in the experiment on HaCat was inactive.
`C[C@@H]1O[C@@H](O[C@H]2[C@H](OC(=O)[C@]34CCC(C)(C)C[C@H]3C3=CCC5[C@@]6(C)C[C@@H](O)[C@@H](O)[C@@](C)(CO)C6[C@H](O)C[C@@]5(C)[C@]3(C)CC4)OC[C@H](O)[C@@H]2O)[C@H](O)[C@H](O)[C@H]1O[C@@H]1OC[C@@H](O)[C@H](O[C@H]2O[C@H](C)[C@@H](O)[C@H](O)[C@@H]2O)[C@H]1O` (stereo not given in full): the max response in the experiment with CRL-7250 is 1.4%; in the experiment on HEK293, -0.607%; with KB-3-1 it was 8.34%. The outcome in the experiment with HaCat and in the experiment on NIH3T3 was inactive.
As to `CC1=C2C(=O)C=C(CO)C2C2OC(=O)C(CS(=O)(=O)O)C2C(OC(=O)Cc2ccc(O)cc2)C1` (stereo not given), the molecule was called inactive in the experiment on CRL-7250 and in the experiment on NIH3T3. Also, the max response is -5.22% in the experiment with HEK293, -1.36% in the experiment on HaCat and -6.7% in the experiment with KB-3-1.

Source of the values: PubChem BioAssay (NCATS).
